# From PMC7862700, “An all-to-all approach to the identification of sequence-specific readers for epigenetic DNA modifications on cytosine”
# Key:
# Experiment in all cases: DAPPL (digital affinity profiling via proximity ligation, sequencing); 10 mM Tris-HCl pH 7.5, 50 mM NaCl, 1 mM DTT, 4% glycerol, room temperature, 30 min; GST-TFs on glutathione beads, 16-mer random dsDNA library, 0.1% formaldehyde crosslink after washing; high values mean tight binding
# Conditions in all cases: protein: recombinant; tags: N-terminal GST; dsDNA, one strand shown
# [1] = target: T1, FLI1 (Homo sapiens, UniProt Q01543 1-452)
# T1 sequence: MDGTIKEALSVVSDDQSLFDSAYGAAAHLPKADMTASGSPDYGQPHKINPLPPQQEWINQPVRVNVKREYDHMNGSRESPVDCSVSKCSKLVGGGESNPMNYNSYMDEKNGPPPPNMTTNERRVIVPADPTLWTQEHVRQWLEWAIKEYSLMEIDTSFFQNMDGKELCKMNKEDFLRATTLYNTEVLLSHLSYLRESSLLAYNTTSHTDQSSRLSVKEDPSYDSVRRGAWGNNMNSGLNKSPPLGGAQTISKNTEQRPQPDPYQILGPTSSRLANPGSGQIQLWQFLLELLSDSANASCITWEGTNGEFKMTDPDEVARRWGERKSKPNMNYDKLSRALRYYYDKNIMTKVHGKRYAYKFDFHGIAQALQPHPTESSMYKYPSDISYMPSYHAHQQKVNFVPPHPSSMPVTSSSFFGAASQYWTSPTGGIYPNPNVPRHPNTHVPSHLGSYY
# Method in brief: (§1)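 The binding signal reported is, for every hexamer, its read frequency for a factor over its read frequency for the tag-only sample. Reads came from pools of yeast-expressed, GST-fused human transcription factors on glutathione beads, barcoded with DNA and mixed with that sample, which were incubated with 200 nmole of a random double-stranded 16-mer DNA library in Tris/NaCl/DTT/glycerol buffer at room temperature for 30 min. After washing, the pools were crosslinked with 0.1% formaldehyde, proximity-ligated with BsaI/T4 ligase for 1 h at 37 °C, PCR-amplified and sequenced on an Illumina NextSeq500.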
# [2] = target: T2, ELK1 (Homo sapiens, UniProt P19419 1-428)
# T2 sequence: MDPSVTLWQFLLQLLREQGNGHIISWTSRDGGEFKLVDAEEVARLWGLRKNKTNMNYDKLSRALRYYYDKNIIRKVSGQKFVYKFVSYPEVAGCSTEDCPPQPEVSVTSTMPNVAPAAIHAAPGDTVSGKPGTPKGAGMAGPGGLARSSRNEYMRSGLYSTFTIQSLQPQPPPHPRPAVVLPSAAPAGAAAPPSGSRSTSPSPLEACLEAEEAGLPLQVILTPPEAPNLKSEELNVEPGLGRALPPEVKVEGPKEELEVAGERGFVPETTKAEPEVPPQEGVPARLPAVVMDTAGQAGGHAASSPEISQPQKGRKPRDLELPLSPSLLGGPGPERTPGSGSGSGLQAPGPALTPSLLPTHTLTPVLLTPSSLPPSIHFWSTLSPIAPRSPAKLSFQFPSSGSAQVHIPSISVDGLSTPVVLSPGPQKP
# Method in brief: as §1
# [3] = target: T3, GABPA (Homo sapiens, UniProt Q06546 1-454)
# T3 sequence: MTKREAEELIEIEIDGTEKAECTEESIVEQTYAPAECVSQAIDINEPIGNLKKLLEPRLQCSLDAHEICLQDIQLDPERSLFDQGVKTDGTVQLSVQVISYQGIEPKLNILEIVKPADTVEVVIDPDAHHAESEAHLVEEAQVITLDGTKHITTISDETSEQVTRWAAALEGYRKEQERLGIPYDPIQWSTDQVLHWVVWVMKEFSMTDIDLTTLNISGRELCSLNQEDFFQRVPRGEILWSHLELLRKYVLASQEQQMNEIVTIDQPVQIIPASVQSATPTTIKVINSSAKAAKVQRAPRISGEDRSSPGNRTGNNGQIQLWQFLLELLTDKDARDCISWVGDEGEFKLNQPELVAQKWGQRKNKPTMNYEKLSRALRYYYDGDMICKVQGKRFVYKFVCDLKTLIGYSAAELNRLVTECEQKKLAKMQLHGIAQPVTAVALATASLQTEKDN
# Method in brief: as §1
# [4] = target: T4, ERG (Homo sapiens, UniProt P11308 1-479)
# T4 sequence: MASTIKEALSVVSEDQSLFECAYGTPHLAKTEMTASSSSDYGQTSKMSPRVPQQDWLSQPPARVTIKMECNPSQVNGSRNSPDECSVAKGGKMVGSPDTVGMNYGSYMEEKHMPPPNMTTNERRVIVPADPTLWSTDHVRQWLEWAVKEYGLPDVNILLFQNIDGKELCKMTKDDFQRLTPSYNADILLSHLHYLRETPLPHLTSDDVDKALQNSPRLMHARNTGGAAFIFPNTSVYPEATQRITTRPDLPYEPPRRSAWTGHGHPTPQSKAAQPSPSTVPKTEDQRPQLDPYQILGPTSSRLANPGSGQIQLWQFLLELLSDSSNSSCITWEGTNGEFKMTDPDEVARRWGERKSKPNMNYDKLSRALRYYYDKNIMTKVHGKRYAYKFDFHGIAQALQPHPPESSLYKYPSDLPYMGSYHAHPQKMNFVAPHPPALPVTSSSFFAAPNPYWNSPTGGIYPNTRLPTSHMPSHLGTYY
# Method in brief: as §1
# [5] = target: ELF1 (Homo sapiens, UniProt P32519 1-619)
# Method in brief: as §1
# [6] = target: T5, EHF (Homo sapiens, UniProt Q9NZC4 1-300)
# T5 sequence: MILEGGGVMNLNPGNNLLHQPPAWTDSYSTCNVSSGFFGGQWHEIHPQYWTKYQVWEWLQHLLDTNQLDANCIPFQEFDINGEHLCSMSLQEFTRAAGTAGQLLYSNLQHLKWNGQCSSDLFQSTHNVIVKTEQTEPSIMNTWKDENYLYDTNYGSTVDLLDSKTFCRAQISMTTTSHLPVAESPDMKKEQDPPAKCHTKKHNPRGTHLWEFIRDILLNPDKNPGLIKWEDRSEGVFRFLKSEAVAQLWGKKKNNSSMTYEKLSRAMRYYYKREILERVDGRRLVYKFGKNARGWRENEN
# Method in brief: as §1
# [7] = target: SPI1 (Homo sapiens, UniProt P17947 1-270)
# Method in brief: as §1
# [8] = target: SPIB (Homo sapiens, UniProt Q01892 1-262)
# Method in brief: as §1
# [9] = target: T6, ELK3 (Homo sapiens, UniProt P41970 1-407)
# T6 sequence: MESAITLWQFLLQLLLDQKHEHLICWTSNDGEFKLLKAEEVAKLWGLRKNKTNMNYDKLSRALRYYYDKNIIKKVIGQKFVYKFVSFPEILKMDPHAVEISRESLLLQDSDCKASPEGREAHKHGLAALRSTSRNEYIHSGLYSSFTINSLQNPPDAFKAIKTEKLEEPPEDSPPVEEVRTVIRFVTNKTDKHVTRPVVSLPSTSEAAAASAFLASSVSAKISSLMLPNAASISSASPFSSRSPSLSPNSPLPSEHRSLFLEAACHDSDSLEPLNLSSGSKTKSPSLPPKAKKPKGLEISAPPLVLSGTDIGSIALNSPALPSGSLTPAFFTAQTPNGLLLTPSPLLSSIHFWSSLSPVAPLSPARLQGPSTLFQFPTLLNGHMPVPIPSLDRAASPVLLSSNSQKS
# Method in brief: as §1
# Chain of ELF1 (P32519 whole entry): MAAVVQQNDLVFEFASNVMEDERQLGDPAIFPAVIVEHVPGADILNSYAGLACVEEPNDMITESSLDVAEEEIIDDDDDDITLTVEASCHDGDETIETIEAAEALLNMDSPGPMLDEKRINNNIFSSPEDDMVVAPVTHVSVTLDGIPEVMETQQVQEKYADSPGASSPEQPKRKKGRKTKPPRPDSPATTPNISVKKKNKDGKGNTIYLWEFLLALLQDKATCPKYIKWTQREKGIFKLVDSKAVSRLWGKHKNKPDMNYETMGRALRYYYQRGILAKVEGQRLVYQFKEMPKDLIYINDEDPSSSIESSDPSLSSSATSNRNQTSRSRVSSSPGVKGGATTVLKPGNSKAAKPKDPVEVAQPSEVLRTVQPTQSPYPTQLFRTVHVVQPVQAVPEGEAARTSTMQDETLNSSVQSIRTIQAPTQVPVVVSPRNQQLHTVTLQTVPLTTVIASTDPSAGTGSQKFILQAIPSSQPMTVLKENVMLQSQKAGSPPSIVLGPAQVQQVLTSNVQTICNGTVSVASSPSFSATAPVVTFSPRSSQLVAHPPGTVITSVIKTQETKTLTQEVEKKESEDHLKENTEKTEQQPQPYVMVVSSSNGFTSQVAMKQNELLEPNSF
# Chain of SPIB (Q01892 whole entry): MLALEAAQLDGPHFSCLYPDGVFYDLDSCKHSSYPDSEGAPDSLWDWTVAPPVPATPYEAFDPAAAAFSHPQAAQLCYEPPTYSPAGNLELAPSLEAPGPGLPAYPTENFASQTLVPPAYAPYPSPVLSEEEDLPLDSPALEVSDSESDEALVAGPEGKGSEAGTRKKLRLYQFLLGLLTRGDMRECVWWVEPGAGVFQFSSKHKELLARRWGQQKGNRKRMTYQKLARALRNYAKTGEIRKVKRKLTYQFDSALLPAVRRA
sequence,measurement,setting,value
CTACGA,binding signal,[1],"1.16 fold enrichment (6-mer frequency, TF over GST control)"
same,binding signal,[2],"1.24 fold enrichment (6-mer frequency, TF over GST control)"
same,binding signal,[3],"1.29 fold enrichment (6-mer frequency, TF over GST control)"
same,binding signal,[4],"1.2 fold enrichment (6-mer frequency, TF over GST control)"
same,binding signal,[5],"1.27 fold enrichment (6-mer frequency, TF over GST control)"
same,binding signal,[6],"1.25 fold enrichment (6-mer frequency, TF over GST control)"
same,binding signal,[7],"1.14 fold enrichment (6-mer frequency, TF over GST control)"
same,binding signal,[8],"1.23 fold enrichment (6-mer frequency, TF over GST control)"
same,binding signal,[9],"1.33 fold enrichment (6-mer frequency, TF over GST control)"
ATTCGA,binding signal,[1],"1.3 fold enrichment (6-mer frequency, TF over GST control)"
same,binding signal,[2],"1.22 fold enrichment (6-mer frequency, TF over GST control)"
same,binding signal,[3],"1.37 fold enrichment (6-mer frequency, TF over GST control)"
same,binding signal,[4],"1.33 fold enrichment (6-mer frequency, TF over GST control)"
same,binding signal,[5],"1.41 fold enrichment (6-mer frequency, TF over GST control)"
same,binding signal,[6],"1.29 fold enrichment (6-mer frequency, TF over GST control)"
same,binding signal,[7],"1.32 fold enrichment (6-mer frequency, TF over GST control)"
same,binding signal,[8],"1.38 fold enrichment (6-mer frequency, TF over GST control)"
same,binding signal,[9],"1.25 fold enrichment (6-mer frequency, TF over GST control)"
ACTTCA,binding signal,[1],"1.43 fold enrichment (6-mer frequency, TF over GST control)"
same,binding signal,[2],"1.41 fold enrichment (6-mer frequency, TF over GST control)"
same,binding signal,[3],"1.45 fold enrichment (6-mer frequency, TF over GST control)"
same,binding signal,[4],"1.4 fold enrichment (6-mer frequency, TF over GST control)"
same,binding signal,[5],"1.42 fold enrichment (6-mer frequency, TF over GST control)"
same,binding signal,[6],"1.35 fold enrichment (6-mer frequency, TF over GST control)"
same,binding signal,[7],"1.45 fold enrichment (6-mer frequency, TF over GST control)"
same,binding signal,[8],"1.47 fold enrichment (6-mer frequency, TF over GST control)"
same,binding signal,[9],"1.44 fold enrichment (6-mer frequency, TF over GST control)"
CTGGCT,binding signal,[1],"1.33 fold enrichment (6-mer frequency, TF over GST control)"
same,binding signal,[2],"1.31 fold enrichment (6-mer frequency, TF over GST control)"
same,binding signal,[3],"1.37 fold enrichment (6-mer frequency, TF over GST control)"
same,binding signal,[4],"1.3 fold enrichment (6-mer frequency, TF over GST control)"
same,binding signal,[5],"1.25 fold enrichment (6-mer frequency, TF over GST control)"
same,binding signal,[6],"1.26 fold enrichment (6-mer frequency, TF over GST control)"
same,binding signal,[7],"1.18 fold enrichment (6-mer frequency, TF over GST control)"
same,binding signal,[8],"1.22 fold enrichment (6-mer frequency, TF over GST control)"
same,binding signal,[9],"1.12 fold enrichment (6-mer frequency, TF over GST control)"
CTACAT,binding signal,[1],"1.43 fold enrichment (6-mer frequency, TF over GST control)"
same,binding signal,[2],"1.4 fold enrichment (6-mer frequency, TF over GST control)"
same,binding signal,[3],"1.44 fold enrichment (6-mer frequency, TF over GST control)"
same,binding signal,[4],"1.32 fold enrichment (6-mer frequency, TF over GST control)"
same,binding signal,[5],"1.38 fold enrichment (6-mer frequency, TF over GST control)"
same,binding signal,[6],"1.28 fold enrichment (6-mer frequency, TF over GST control)"
same,binding signal,[7],"1.38 fold enrichment (6-mer frequency, TF over GST control)"
same,binding signal,[8],"1.5 fold enrichment (6-mer frequency, TF over GST control)"
same,binding signal,[9],"1.43 fold enrichment (6-mer frequency, TF over GST control)"
ACAATC,binding signal,[1],"1.08 fold enrichment (6-mer frequency, TF over GST control)"
same,binding signal,[2],"1.09 fold enrichment (6-mer frequency, TF over GST control)"
same,binding signal,[3],"1.19 fold enrichment (6-mer frequency, TF over GST control)"
same,binding signal,[4],"1.16 fold enrichment (6-mer frequency, TF over GST control)"
same,binding signal,[5],"1.21 fold enrichment (6-mer frequency, TF over GST control)"
same,binding signal,[6],"1.13 fold enrichment (6-mer frequency, TF over GST control)"
same,binding signal,[7],"1.12 fold enrichment (6-mer frequency, TF over GST control)"
same,binding signal,[8],"1.09 fold enrichment (6-mer frequency, TF over GST control)"
same,binding signal,[9],"1.13 fold enrichment (6-mer frequency, TF over GST control)"
TATATA,binding signal,[1],"1.23 fold enrichment (6-mer frequency, TF over GST control)"
same,binding signal,[2],"1.37 fold enrichment (6-mer frequency, TF over GST control)"
same,binding signal,[3],"1.26 fold enrichment (6-mer frequency, TF over GST control)"
same,binding signal,[4],"1.3 fold enrichment (6-mer frequency, TF over GST control)"
same,binding signal,[5],"1.32 fold enrichment (6-mer frequency, TF over GST control)"
same,binding signal,[6],"1.32 fold enrichment (6-mer frequency, TF over GST control)"
same,binding signal,[7],"1.21 fold enrichment (6-mer frequency, TF over GST control)"
same,binding signal,[8],"1.49 fold enrichment (6-mer frequency, TF over GST control)"
same,binding signal,[9],"1.17 fold enrichment (6-mer frequency, TF over GST control)"
